Measured values: PubChem BioAssay (NCI)
Where “and” joins values, the source holds several entries; their conditions need not be identical. Equal values may be shown once. This is part of a sample that, as a whole, favours compounds with a hit. Of some 83,000 tested, about 20% had one in any assay.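 Single-concentration screen, 48 h exposure, 96-well plates. Endpoint: percent growth. Below 10 = active.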 Calls of active or inactive are those of the source.

test system: MDA-MB-468 breast; experiment: NCI-60 one-dose screen, 48 h (100 = growth as untreated, 0 = no growth, -100 = all killed); conditions: 10 µM unless noted

SMILES | growth
CCOC(=O)c1cc(-c2cccnc2)nc2c(Cl)cc(Cl)cc12 | 117% (inactive)
Oc1c(Cl)cc(Cl)c2ccc(Cn3cc(-c4cccc(C(F)(F)F)c4)nn3)nc12 | 56.4% (inactive)
COc1ccc(/C=C2\COc3ccc(-c4ccccc4)cc3C2=O)c(OC)c1 | 57% (inactive)
COc1ccc(-c2nc3sccn3c2-c2ccnc(S(C)(=O)=O)n2)cc1 | -25.9% (active)
CC(=O)[C@@H]1CC[C@]2(COS(=O)(=O)c3ccc(C)cc3)CC[C@]3(C)[C@H](CC[C@@H]4[C@@]5(C)CCCNC(C)(C)[C@@H]5CC[C@]43C)[C@@H]12 | 20.2% (inactive)
O=c1cc(C(F)(F)F)c2cc(-c3cc4ccccc4c(=O)o3)c(O)cc2o1 | 61.4% (inactive)
C=C(C)[C@@H]1CC[C@]2(COS(C)(=O)=O)CC[C@]3(C)[C@H](CC[C@@H]4[C@@]5(C)CCCNC(C)(C)[C@@H]5CC[C@]43C)[C@@H]12 | 49.9% (inactive)
CC(C)(C)c1cc(Cl)c(O)c(CNCCO)c1 | 96.1% (inactive)
Nc1[nH]nc(Nc2ccccc2)c1-c1nc2ccccc2s1 | 17.5% (inactive)
Clc1ccc(/C=C2\CCCC3=C2N=C2SC=NN2C3c2ccc(Cl)cc2)cc1 (stereo not given) | 90.4% (inactive)
CCN1C(=O)/C(=C/C(=O)OC)S/C1=N\NC(=O)c1cc2ccc1/C=C\c1ccc(cc1)/C=C\2 | 87.3% (inactive)
O=C1CSC2=NCCN12 | 105% (inactive) and 100% (inactive)
N#CC(C#N)=C/C=C/c1cccc([N+](=O)[O-])c1 | -56.4% (active) and -30.4% (active)
CC(C)c1ccc(C(=O)Nc2nc3ccc(O)c(CN(C)C)c3s2)cc1 | 77.1% (inactive)
NC(CC(=O)O)C(=O)OCc1ccccc1 (stereo not given) | 89.4% (inactive)
Cc1ccc(C2=NN(c3ccc(S(=O)(=O)NC(=O)NCc4ccccc4)cc3)C(c3ccc(N(C)C)cc3)C2)c(C)c1 (stereo not given) | 49.4% (inactive)
O=C1Nc2ccccc2/C1=C\c1cccc(/C=C2/C(=O)Nc3ccccc32)n1 | -33.2% (active)
COC(=O)C(N)CC(C)C (stereo not given) | 98% (inactive)
COc1cccc(/C=C/C(=O)c2cc3c(N)c(C(=O)Nc4cccc5ccccc45)sc3nc2C)c1 | 17.4% (inactive)
O=C1c2ccccc2C(=O)c2c1cccc2-n1nnc2ccccc21 | 109% (inactive)

SMILES | growth
N#C/C(=C\c1ccc(-c2ccc(Cl)c(Cl)c2)o1)c1nc(-c2ccco2)cs1 | -38.2% (active)
COc1ccc(C(O)c2cc3c(N)c(C(=O)Nc4cccc(Cl)c4)sc3nc2C)cc1 (stereo not given) | 22.4% (inactive)
C/C=C/C1=CN2C(=O)c3cc(OC4OC(C)C(NC)C(C)(O)C4O)c(C)c(O)c3N=C[C@@H]2C1 (stereo not given in full) | -57.5% (active)
CSc1nc2ccccc2cc1/C=C1/C=C(c2ccccc2)NC1=O | 61.6% (inactive)
COC(=O)c1cccc([N+](=O)[O-])c1 | 105% (inactive)
OC(COc1ccccc1)CN1CCN(c2ccc(Cl)cc2)CC1 (stereo not given) | 104% (inactive)
COc1ccc(OC)c(NC=O)c1 | 97% (inactive)
COc1ccc(/C=C/C(=O)c2cc(OC)c(OC)c(OC)c2)cc1OCC(=O)Nc1nc2ccc(OC(F)(F)F)cc2s1 | 55.1% (inactive)
CCOC(=O)C1=C(C)n2nc(CC#N)c(C#N)c2NC1c1ccc(CC)cc1 (stereo not given) | 114% (inactive)
CCOC(=O)Nc1nc2ccccc2[nH]1 | 99.4% (inactive) and 26.8% (inactive)
Cn1ccnc1C(=O)/C=C/c1ccc(CC(=O)Nc2ccc(Cl)cc2)cc1 | -15.4% (active)
O=C(CCc1nnc2sc(COc3ccccc3)nn12)c1nc2ncccc2[nH]1 | 100% (inactive)
C#CCN(C)CCCOc1ccc(NCc2ccc(C(=O)NO)cc2)cc1Cl | -5.18% (active)
Cc1c(NC(=O)CSc2nc3sc4c(c3c(=O)n2-c2ccc(Cl)cc2)CCCC4)c(=O)n(-c2ccccc2)n1C | 89.8% (inactive)
Cc1cc(C)c(NC(=O)c2sc3nc4c(cc3c2N)CCCC4)c(C)c1 | 47.9% (inactive)
C#C[C@]1(O)CC[C@H]2[C@@H]3CC=C4c5sc(-c6ccc(OC)cc6)nc5CC[C@]4(C)[C@H]3CC[C@@]21C | 71.6% (inactive)
COc1ccc(Cn2cc(Cn3c(=O)c(-c4nc5ccccc5[nH]4)cc4ccccc43)nn2)c(OC)c1OC | 13.6% (inactive)
N=c1c(S(=O)(=O)c2ccccc2)cc2c(=O)n3ccccc3nc2n1C1CCCC1 | 88.1% (inactive)
C/C(=C\CCc1ccsc1)CC/C=C(\C)CCCN1CCC(CO)CC1 | -27.3% (active)
COc1cccc(NC(=O)Cn2cc(CN3CCN(c4ccnc5cc(Cl)ccc45)CC3)nn2)c1 | 84.1% (inactive)
